Data as given in PubChem BioAssay.
Calls of active or inactive are those of the source.

Legend:
[1] = A549 cell viability effects, profiling panel, calcein-AM fluorescence, 48 h, basal (AID 1162); details: higher = more signal
[2] = adipocyte viability effects, profiling panel, cell-based, 3T3-L1 adipocytes, calcein-AM fluorescence, 48 h, basal (AID 1163); details: 3T3-L1 adipocytes viability, higher = more signal
[3] = HepG2 cell viability effects, profiling panel, calcein-AM fluorescence, 48 h, basal (AID 1164); details: higher = more signal
[4] = MM1S cell viability effects, profiling panel, calcein-AM fluorescence, 48 h, basal (AID 1165); details: higher = more signal;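 further: viability of MM1S multiple myeloma cells under basal unstimulated conditions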
[5] = basal RPMI8226 viability, no added stimulus, profiling panel, cell-based, calcein-AM fluorescence, 48 h, PK04 Diversity Set (AID 1166); details: RPMI8226 myeloma viability, higher = more signal;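 further: cells grown under basal conditions without added stimulus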
[6] = basal HepG2 mitochondrial membrane potential changes, profiling panel, cell-based, JC-1 fluorescence, 24 h, 100 nL compound (AID 1167); details: higher = more signal
[7] = basal 3T3-L1 adipocyte mitochondrial potential changes, profiling panel, cell-based, JC-1 fluorescence, 3T3-L1 adipocytes, 24 h, 100 nL compound (AID 1168); details: JC-1 mitochondrial fluorescence, higher = more signal, called active from +8 up or from −8 down
[8] = basal RPMI8226 mitochondrial membrane potential changes, profiling panel, cell-based, JC-1 fluorescence, 24 h, 100 nL compound (AID 1169); details: RPMI8226 myeloma, JC-1 mitochondrial potential fluorescence, higher = more signal
[9] = basal MM1S mitochondrial membrane potential changes, profiling panel, cell-based, JC-1 fluorescence, 24 h, 100 nL compound (AID 1170); details: higher = more signal
[10] = A549 lung cancer cell viability effects, profiling panel, resazurin fluorescence, 24 h, PK04 Diversity Set (AID 1171); details: higher = more signal, called active from +8 up or from −8 down
Further: test concentration not given here.

SMILES	z-score [1]	z-score [2]	z-score [3]	z-score [4]	z-score [5]	z-score [6]	z-score [7]	z-score [8]	z-score [9]	z-score [10]
CCOc1cc(C(O)C2C=CC3C(=O)N(c4ccccc4)C(=O)C3N2Nc2ccc([N+](=O)[O-])cc2)ccc1O (stereo not given)	-0.499	-0.742	-0.527	0.162	-0.223	-2.36	-2.03 (inactive)	-0.459	-0.908	-0.373 (inactive)
COCCCNC(=O)[C@@]1(c2ccc([N+](=O)[O-])cc2)CC(=O)N(CC23CC4CC(CC(C4)C2)C3)[C@@H]1c1ccc(CO)cc1	-0.995	0.109	0.198	-1.93	-2.42	0.461	-0.381 (inactive)	0.0554	-0.784	-0.968 (inactive)
CC(=CC1CCCCC1)[C@@H](NC(=O)c1ccc(C(F)(F)F)cc1)c1ccc(-c2ccccc2)cc1	-0.165	-0.791	-0.839	-1.5	-2.06	-2.33	-1.09 (inactive)	-0.515	-0.693	0.334 (inactive)
COCCOC(=O)N1C(=O)[C@@]2(c3cc(C#Cc4ccc(OC)cc4)ccc31)[C@H](C(=O)N1CCN(c3ncccn3)CC1)[C@H]1C(=O)O[C@H](c3ccccc3)[C@H](c3ccccc3)N1[C@@H]2c1ccc(O)cc1	1.23	1.26	0.986	0.973	0.806	-0.013	2.2 (inactive)	0.157	0.193	1.31 (inactive)
COCCOC(=O)N1C(=O)[C@@]2(c3cc(C#CCNC(N)=O)ccc31)[C@H](c1ccc(OCCO)cc1)N1[C@H](c3ccccc3)[C@H](c3ccccc3)OC(=O)[C@H]1[C@@H]2C(=O)N1CCc2cc(OC)c(OC)cc2C1	1.24	0.427	0.34	0.451	-0.172	-1.04	1.65 (inactive)	-0.489	-1.32	-0.189 (inactive)
C=CCNC(=O)[C@@H]1[C@H]2C(=O)O[C@H](c3ccccc3)[C@H](c3ccccc3)N2[C@H](c2ccc(O)cc2)[C@@]12C(=O)N(C(=O)OCCOC)c1ccccc12	0.231	2.01	0.0902	-0.549	-1.52	-0.338	0.951 (inactive)	0.104	-0.0916	0.425 (inactive)
COCCCNC(=O)[C@@]1(CCC(=O)OC(C)(C)C)N=C(c2ccc(OCCCO)cc2)O[C@H]1c1ccccc1CN=[N+]=[N-]	0.463	0.892	-0.244	0.153	-0.853	0.88	-0.736 (inactive)	0.665	0.5	0.155 (inactive)
CC(c1ccccc1)C(O)C1C=CC2C(=O)NC(=O)C2N1Nc1ccccn1 (stereo not given)	0.405	-0.309	0.925	-0.275	0.291	0.0592	-0.739 (inactive)	0.568	-0.533	-0.81 (inactive)
COc1ccc(C#Cc2ccc3c(c2)[C@]2(C(=O)N3)[C@H](C(=O)NC[C@H](O)c3ccccc3)[C@H]3C(=O)O[C@H](c4ccccc4)[C@H](c4ccccc4)N3[C@@H]2c2ccccc2OCCO)cc1	-1.86	0.0393	-3.16	-3.35	-3.4	-2.27	2.97 (inactive)	-0.865	-1.7	-1.58 (inactive)
O=C1OCC=C[C@H]2OC34C=CCN(c5ccc(Cl)cc5)C(=O)[C@H]3N(CCCCCCO)C(=O)[C@@H]4[C@@H]12 (stereo not given in full)	0.32	-0.122	0.955	1.12	0.057	0.715	0.26 (inactive)	0.231	1.5	1.12 (inactive)
O=C1OCCC/C=C\[C@H]2OC34C=CCN(Cn5nnc6ccccc65)C(=O)[C@H]3N(CCCCCO)C(=O)[C@@H]4C12 (stereo not given in full)	-0.452	1.05	-1.02	-0.496	0.424	0.19	0.0884 (inactive)	-0.212	0.37	0.0684 (inactive)
CC(C)CNC(=O)[C@@]1(c2ccc([N+](=O)[O-])cc2)CC(=O)N(CC23CC4CC(CC(C4)C2)C3)[C@@H]1c1ccc(CO)cc1I	-0.394	0.604	-3.4	-3.83	-4.32	1.47	-0.744 (inactive)	-0.948	-0.674	-2.77 (inactive)
CN1C=C(C(=O)OCCS(C)(=O)=O)C(C(=O)OCCS(C)(=O)=O)=CC(CCCO)=CC1C1CC1 (stereo not given)	-0.731	0.197	1.23	0.509	0.535	0.838	0.448 (inactive)	0.326	-1.09	0.129 (inactive)
CC(C)CNC(=O)[C@@H]1c2ccccc2C(=O)N(Cc2cc(C(F)(F)F)cc(C(F)(F)F)c2)[C@H]1c1ccc(CO)cc1	0.099	0.628	-0.155	0.37	-0.754	0.363	-0.861 (inactive)	0.428	1.25	-0.0372 (inactive)
C=C(COC)C(=O)CC[C@@H](OC(=O)c1cccnc1)c1ccc(CO)o1	0.408	-0.615	0.0726	-0.193	-0.205	-0.178	-0.294 (inactive)	0.0598	0.627	0.709 (inactive)
COC(=O)[C@@]1(Cc2ccccc2)N=C(c2ccc(OCCCO)cc2)O[C@H]1c1ccccc1N=[N+]=[N-]	0.119	0.113	-2.06	-3.35	-4.04	1.12	-0.528 (inactive)	-1.11	-0.896	-1.83 (inactive)
CCCCC=C[C@@H](NC(=O)c1cccs1)c1ccccc1	-2.03	-0.906	-1.92	-1.66	-4.69	-0.503	0.482 (inactive)	-0.817	-1.73	-1.49 (inactive)
CCN(CC)c1ccc(N2CC=CC34O[C@@H]5C=CCCOC(=O)C5[C@H]3C(=O)N(CCCCCO)[C@@H]4C2=O)cc1 (stereo not given in full)	1.69	0.132	1.08	1.39	-0.0513	1.65	1.27 (inactive)	0.589	0.84	1.62 (inactive)
O=C1O[C@@H](c2ccccc2)[C@@H](c2ccccc2)N2[C@@H](c3ccc(OCCO)cc3)[C@]3(C(=O)Nc4ccccc43)[C@@H](C(=O)Nc3nc4ccccc4s3)[C@H]12	-0.328	-0.343	0.27	-0.829	-1.17	-3.31	2.07 (inactive)	-1.05	-1.86	-1.4 (inactive)
COc1ccc([Si](C)(C)[C@H]2[C@H](CC(=O)N(CCO)Cc3ccccc3)O[C@@]3(C(=O)N(Cc4cccc(N5CCC5=O)c4)c4ccccc43)[C@@H]2C)cc1	-1.42	1.48	-1.93	-1.6	-4.08	0.967	0.498 (inactive)	-0.873	-1.27	-1.97 (inactive)
Cc1ccccc1C(O)C1C=CC2C(=O)N(C)C(=O)C2N1Nc1ccccc1 (stereo not given)	0.262	-1.23	-0.284	-0.143	-0.272	-1.96	-1.19 (inactive)	-0.317	-0.00815	-0.621 (inactive)
N[C@@H](Cc1ccccc1)Cn1cc(-c2ccccc2)nn1	-0.192	-0.711	-0.0622	-1.57	-0.0672	1.18	0.399 (inactive)	-0.515	0.137	0.837 (inactive)
C#CCN(C(/C=C/c1ccccc1)CO)C(C(=O)O)c1ccccc1 (stereo not given)	-0.341	1.45	-0.996	-0.659	-1.23	0.277	1.08 (inactive)	-0.782	0.0117	-0.668 (inactive)
[N-]=[N+]=NCc1ccccc1[C@H]1OC(c2ccc(OCCCO)cc2)=N[C@@]1(CCS(=O)(=O)c1ccccc1)C(=O)N1CCOCC1	1.91	0.831	1.01	-0.921	0.695	-1.05	0.455 (inactive)	-0.507	-0.877	0.388 (inactive)
COC(=O)[C@@]1(Cc2ccc(F)cc2)[C@H]2c3cc(C(=O)N4CCCC4)n(Cc4cccc5ccccc45)c3C[C@H]2CN1C(=O)c1ccccc1	-0.805	0.42	0.0082	-1.03	-1.07	3.8	-1.48 (inactive)	0.127	-0.779	0.785 (inactive)
COC(=O)C1=CC(CCCO)=CC(C2CC2)N(Cc2sc3ccccc3c2Cl)C=C1C(=O)OC (stereo not given)	-0.637	0.326	-0.514	-2.99	-4.06	0.00468	0.235 (inactive)	-0.915	0.00801	0.0509 (inactive)
Cc1ccc(S[C@]2(C(=O)NC3CC3)CC(=O)N(Cc3ccccc3)[C@@H]2c2ccc(CO)cc2)cc1	1.29	-0.119	-0.12	-0.0947	0.181	-0.439	-0.199 (inactive)	1.07	-0.452	0.846 (inactive)
